Measured values reported in PubChem BioAssay (Tox21).
Active and inactive are the calls of the source. Calls follow the shape of the full dose curve.

Assay: qHTS assay to identify small molecule agonists of the sonic hedgehog signaling (Shh) pathway (AID 1259368);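 also: NIH/3T3-derived 3T3Gli1-Luc cells carrying a stable Gli1-driven firefly luciferase reporter; nearly all actives have a fitted effect of over 15% in size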
Details: NIH/3T3 Gli1-Luc reporter, luciferase, 24 h; series mostly up to 92.4 µM; activity change: at the top concentration
Excerpt: National Center for Advancing Translational Sciences [NCATS]
NIH Chemical Genomics Center [NCGC]
U.S. Environmental Protection Agency [EPA]
National Institutes of Environmental Health Sciences [NIEHS]
National Toxicology Program [NTP]
The sonic hedgehog (Shh) pathway is essential for normal embryonic development. Dysregulation of the Shh pathway can cause severe developmental defects in organs. Therefore chemicals that interfere with the pathway are potential developmental toxicants. A cell line designated 3T3Gli1-Luc (DMB/OARSA/CFSAN/FDA, Laurel, MD), a NIH/3T3 derived clone containing stably integrated Gli1-Luc reporter is used to detect chemical interference of the Shh pathway, by changes in the expression of the firefly Luc gene under the control of the Gli1 transcriptional response element. This cell line was used to screen Tox21 libraries for identifying and prioritizing the potential developmental toxicants that interfere Shh pathway.
3T3 Gli1-Luc cells were dispensed at 2,000 per well in 5uL of culture medium into white solid bottom 1536-well plates (Greiner Bio-One, Monroe, NC) using a Multidrop Combi (Thermo Scientific, Waltham, MA) dispenser. The assay plates were incubated at 37 C and 5% CO2 for 4hr, and then 23nL of compounds dissolved in DMSO and positive control were transferred using a Pintool station (Wako, San Diego, CA). The assay plates were incubated at 37C and 5% CO2 for 24hr. For luciferase read, 4uL of Amplite Luciferase reporter gene assay reagent (AAT Bioquest, Inc. Sunnyvale, CA) was added to each well of the assay plates using Flying Reagent Dispenser (FRD, Aurora Discovery, San Diego, CA) and incubated at room temperature for 30min. The luminescence signal was measured using a ViewLux plate reader (Perkin Elmer, Shelton, CT).
% is scaled to controls: 0 for no effect and ±100 for the full control effect.

Structure (SMILES) | activity change | Potency
CCCCCCCCCCCCCN1CC(C)OC(C)C1 (stereo not given) | -1.21% (inactive) | –
CCOP(=S)(OCC)SCCS(=O)(=O)CC | -1.1% (inactive) | –
N#CNC#N | 0.727% (inactive) | –
Fc1cccc(Cl)c1CCl | 0.134% (inactive) | –
Clc1ccc(-c2ccccc2)cc1 | 0.2% (inactive) | –
N#CCc1ccc(Cl)cc1 | -0.482% (inactive) | –
O=[N+]([O-])c1ccc(Oc2ccc(C(F)(F)F)cc2[N+](=O)[O-])cc1 | 0.823% (inactive) | –
CCCCCCCCCCCCCCC(Br)C(=O)O (stereo not given) | 0.056% (inactive) | –
Clc1ccc(CCC(Cn2ccnc2)Sc2c(Cl)cccc2Cl)cc1 (stereo not given) | -1.43% [at 42.5 µM, active compounds read high] (inactive) | –
Nc1ccc(Cc2ccc(N)c(Cl)c2)cc1Cl | -8.31% (inactive) | –
[Cl][Sn]([c]1ccccc1)([c]1ccccc1)[c]1ccccc1 | -11.2% [at 18.9 µM, active compounds read high] (inactive) | –
CC(C)[C@H](C(=O)OC(C#N)c1cccc(Oc2ccccc2)c1)c1ccc(OC(F)F)cc1 (stereo not given in full) | -0.183% (inactive) | –
O=CC(Br)(Br)Br | -20.9% (inactive) | –
CCCN(CCC)c1c([N+](=O)[O-])cc(S(N)(=O)=O)cc1[N+](=O)[O-] | -13% (inactive) | –
O=C(CBr)c1ccc(O)cc1 | 0.278% (inactive) | –
CC(C)(C)C(O)C(Oc1ccc(-c2ccccc2)cc1)n1cncn1 (stereo not given) | -9.77% (inactive) | –
Clc1ccc(Oc2ccccc2)cc1 | 0.0148% (inactive) | –
CC(C)CC(C)(c1ccc(O)cc1)c1ccc(O)cc1 | – | inactive
CC(=O)OC1(c2ccccc2)CCN(CCc2ccccc2)CC1 | -1.11% (inactive) | –
COC12CC[C@@]3(C[C@@H]1C(C)(O)C(C)(C)C)[C@H]1Cc4ccc(O)c5c4[C@@]3(CCN1CC1CC1)[C@H]2O5 (stereo not given in full) | -5.22% (inactive) | –

Structure (SMILES) | activity change | Potency
COC[C@H](C)N(C(=O)CCl)c1c(C)csc1C | 0.0582% (inactive) | –
C[C@]12CC[C@H](O)C[C@H]1CC[C@@H]1[C@@H]2C[C@@H](O)[C@]2(C)[C@@H](C3=CC(=O)OC3)CC[C@]12O | -0.592% (inactive) | –
C=CCOC(N)=O | -1.2% (inactive) | –
CC(=O)c1ccc(-c2ccccc2)cc1 | 2.67% (inactive) | –
CCCCCCCCCCCCBr | -2.04% (inactive) | –
CC(=O)/C=C/c1ccc2c(c1)OCO2 | 5.02% (inactive) | –
N#Cc1ccccc1Cl | -0.714% (inactive) | –
CCC(C)c1cc(C(C)(C)C)cc(-n2nc3ccccc3n2)c1O (stereo not given) | 0.601% [at 42.5 µM, active compounds read high] (inactive) | –
O=[N+]([O-])c1cc([N+](=O)[O-])c2ccccc2c1 | 1.04% (inactive) | –
O=C/C(Cl)=C(/Cl)C(=O)O | – | inactive
BrC(Br)Br | -3.07% (inactive) | –
CC(=[OH+])/C=C(/C)[O-].CC(=[OH+])/C=C(\C)[O-].CC(=[OH+])/C=C(\C)[O-].[Al] | 0.781% (inactive) | –
CC1(c2ccc(Oc3ccccc3)cc2)OC(=O)N(Nc2ccccc2)C1=O (stereo not given) | -11.9% (inactive) | –
CN(C)C1CSSSC1 | -0.258% (inactive) | –
CCOC(=O)OC1=C(c2cc(C)ccc2C)C(=O)NC12CCC(OC)CC2 (stereo not given) | -1.2% (inactive) | –
Nc1ccccc1C(=O)Oc1ccc2ccccc2c1 | 3.08% (inactive) | –
COP(=S)(OC)Oc1cc(Cl)c(Br)cc1Cl | -5.15% (inactive) | –
N#CCCC(Br)(C#N)CBr (stereo not given) | -11.5% (inactive) | –
Oc1ccc2ccc3cccc4ccc1c2c34 | -2.77% (inactive) | –
Cc1ccc(C(=O)Cl)cc1 | 0.017% (inactive) | –
